Many of the other results were omitted from the sample, so hits are more common in it than they were.
Sa growth 42C: S. aureus growth inhibition. S. aureus RN4220 growth, OD600, 20 h, 42 °C; hits give low values. relative growth, % (no concentration beside the values). hit rate 0.53% among 170,000. AID 720641;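 active means relative growth at most 50% at the other temperature and 20+ points below 30 °C, or under 10% at both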
HCMV UL50-53 inh: disrupts HCMV UL50-UL53 complex binding | HTRF UL50-UL53 interaction, normalized percent inhibition | hit rate 0.15% among 190,000 | inhibition, % (concentration not given with the values); in the data active means inhibition above about 27%, passing the limit was not always enough
S aureus helic: blocks Staphylococcus aureus DNA helicase. purified S. aureus helicase, fluorescence unwinding assay. inhibition, % (test concentration not listed). hit rate 0.05% among 120,000. AID 485395; in the data active means inhibition above about 25%, passing the limit was not always enough;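 further: 0% = mean of negative control wells and 100% = mean of positive control wells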
* = called active by the depositor; ? = inconclusive; / = not tested or not shown.

SMILES	Sa growth 42C	HCMV UL50-53 inh	S aureus helic
Cc1[nH]n2c(=O)cc(-c3ccccc3)nc2c1-c1ccccc1	0.0*	15.2	-13.0
CCCCC/C=C/CCC(=O)N[C@H]1[C@H](Oc2c3cc4cc2Oc2ccc(cc2Cl)[C@@H](O[C@@H]2O[C@H](CO)[C@@H](O)[C@H](O)[C@H]2NC(C)=O)[C@@H]2NC(=O)[C@H](NC(=O)[C@@H]4NC(=O)[C@H]4NC(=O)C(Cc5ccc(c(Cl)c5)O3)NC(=O)[C@H](N)c3ccc(O)c(c3)Oc3cc(O)cc4c3)c3ccc(O)c(c3)-c3c(OC4O[C@H](CO)[C@@H](O)[C@H](O)[C@@H]4O)cc(O)cc3[C@@H](C(=O)O)NC2=O)O[C@H](CO)[C@@H](O)[C@@H]1O (some centres undefined)	-0.1*	-14.9	/
CCC(C)n1nnc2cc(S(=O)(=O)N(C)CC(=O)N3CCN(c4ccccc4)CC3)ccc21 (centres undefined)	/	-18.7	/
Oc1ccc2ccccc2c1/C=N/c1ncccn1	/	99.3*	-2.0
CC(C)S(=O)(=O)c1oc(-c2cccs2)nc1S(=O)(=O)c1ccc(F)cc1	84.9	-23.4	/
COc1ccc(CNC(=O)Cn2cnc3ccccc32)cc1OC	82.3	-17.9	41.0*
CC1COc2c(N3CCN(C)CC3)c(F)cc3c(=O)c(C(=O)OCc4ccccn4)cn1c23 (centres undefined)	-1.0*	-18.3	11.0
O=C(Nc1c2c(nn1-c1ccc(Cl)cc1)CSC2)c1ccc(S(=O)(=O)N2CCCCC2)cc1	/	8.3	/
COc1ccc(-n2nc3c(c2NC(=O)c2ccc(S(=O)(=O)N4CCCC4)cc2)CSC3)cc1	/	58.3*	/
O=c1cc[nH]cc1-c1ccc(Cl)cc1	-0.8*	-7.5	9.0
NC1CCN(c2c(F)cc3c(=O)c(C(=O)O)cn(C4CC4)c3c2Cl)C1 (centres undefined)	-0.9*	-40.9	/
C[N+]1(CC(=O)OCCCC2CCCCC2)CCCCC1	97.6	/	5.0
CC1CCc2cc(F)cc3c(=O)c(C(=O)O)cn1c23 (centres undefined)	29.7	-16.5	/
O=C(O)Cn1ccccc1=O	44.4*	4.0	7.0
CCC1CCCCN1CCCNc1nn2nnnc2c2ccccc12 (centres undefined)	/	-25.7	/
CCOc1ccc(S(=O)(=O)/N=C2/C=C(Sc3ncn[nH]3)C(=O)c3ccccc32)cc1	22.4	21.1	-106.0
CCOc1cc(C=C2C(=O)N(C)C(=O)N(C)C2=O)ccc1OCCOc1ccccc1	/	16.9	/
CCOc1ccc(S(=O)(=O)N(C)CC(=O)NCc2ccco2)cc1Cl	91.4	3.2	7.0
O=C1OC2(O)c3ccccc3C(=O)N2c2ccccc21 (centres undefined)	86.8	-49.0	-21.0
Cc1ccc(CNC(=O)Cn2sc3nc(C)cc(C)c3c2=O)cc1	86.7	3.0	13.0
CC(=O)Nc1ccc(O[C@@H]2O[C@H](CO)[C@@H](O)[C@H](O)[C@H]2NC(C)=O)cc1	97.7	-11.1	18.0
Cc1ccc(-n2nc3c(c2NC(=O)c2ccc(S(=O)(=O)N4CCOCC4)cc2)CSC3)c(C)c1	/	90.3*	/
C/C=C/C(=O)N1CCCC(c2nc(-c3cccc(OC)c3)no2)C1 (centres undefined)	100.1	-5.6	15.0
O=C(Nc1ccc(-n2cnnn2)cc1)C1(Cc2nc3ccccc3s2)CCCC1	92.9	-6.6	-21.0
CN(CC(=O)Nc1ccccc1Sc1ccccc1)C1CCS(=O)(=O)C1 (centres undefined)	95.0	-25.9	-4.0
SMILES	Sa growth 42C	HCMV UL50-53 inh	S aureus helic
CC1COC2=C(N3CCN(C)CC3)C(F)=CC3C(=O)C(C(=O)O)=CN1C23 (centres undefined)	-0.5*	-32.4	-3.0
C=CC1=C(C(=O)O)N2C(=O)[C@@H](NC(=O)/C(=N\O)c3csc(N)n3)[C@H]2SC1 (stereo in doubt)	-0.4*	-47.2	/
Cc1cccc(C)c1NC(=O)c1c(C)oc2ccc(OCc3ccccc3)cc12	/	-7.6	/
COc1ccc(NS(=O)(=O)c2ccc3c(c2)N(C(C)=O)CCCS3)c(OC)c1	/	-23.9	/
Cn1c2ccccc2c2cc(CC(N)=O)ccc21	108.9	-8.5	9.0
O=C(NCCc1ccccc1)c1sc(=S)n2c1[nH]c(=O)c1ccccc12	92.8	/	8.0
COc1ccc(CCNC(=O)c2cc(C)nc3c2c(C)nn3-c2ccccc2)cc1OC	101.0	/	/
COCC(=O)n1nc(-c2ccco2)nc1NCc1ccccc1	90.2	-13.9	-12.0
c1ccc2sc(CCc3nc4ccccc4s3)nc2c1	75.7	-9.4	4.0
CCN(CC)C(=O)c1cc(-c2ccccc2O)on1	116.5	/	4.0
CCCCOc1cccc2c1CCN(C)C2=O	66.5	-19.0	6.0
CCCn1c(NC(=O)C2CCCC2)nc2ccccc21	-0.9*	-14.1	-4.0
O=C(NC(CO)C(O)c1ccc([N+](=O)[O-])cc1)C(Cl)Cl (centres undefined)	/	-51.4	/
O=C(NCC1CCCO1)c1cc2c(s1)-c1ccccc1OC2 (centres undefined)	98.4	/	-13.0
CCn1cc(C(=O)O)c(=O)c2cc(F)c(N3CCNCC3)nc21	59.0	-13.0	/
COc1ccc(/C=C(\C#N)c2cccs2)cc1	47.2*	-40.2	-12.0

High-throughput results from PubChem.
